# Test results taken from the supplement of paper PMC8728848.
# The entries come from a sample that favours the strongest signals as a whole.
# What was measured:
# Experiment in all cases: glycan array binding signal (z-score within array); higher = stronger binding
# Details in all cases: glycan notation: IUPAC condensed, linker removed
# [1] = target: Fuc(a1-2)Gal(b1-4)GlcNAc(b1-2)Man(a1-3)[Fuc(a1-2)Gal(b1-4)GlcNAc(b1-2)Man(a1-6)]Man(b1-4)GlcNAc(b1-4)GlcNAc
# How it was run: (§1)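 Columns mapping to the same glycan were averaged after glycan names were converted to IUPAC-condensed notation. The data come from 3228 arrays in the Consortium for Functional Glycomics database, limited to those with an available protein sequence. Binding is reported as a within-array Z-score averaged across arrays of one protein sequence and across linkers.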
# [2] = target: Fuc(a1-2)Gal(b1-4)GlcNAc(b1-2)[Fuc(a1-2)Gal(b1-4)GlcNAc(b1-4)]Man(a1-3)[Fuc(a1-2)Gal(b1-4)GlcNAc(b1-2)Man(a1-6)]Man(b1-4)GlcNAc(b1-4)GlcNAc
# How it was run: as §1
# [3] = target: Fuc(a1-2)Gal(b1-4)GlcNAc(b1-3)Gal(b1-4)GlcNAc(b1-2)Man(a1-3)[Fuc(a1-2)Gal(b1-4)GlcNAc(b1-3)Gal(b1-4)GlcNAc(b1-2)Man(a1-6)]Man(b1-4)GlcNAc(b1-4)GlcNAc
# How it was run: as §1
# [4] = target: Fuc(a1-2)Gal(b1-4)[Fuc(a1-3)]GlcNAc(b1-3)Gal(b1-4)[Fuc(a1-3)]GlcNAc(b1-3)Gal(b1-4)[Fuc(a1-3)]GlcNAc
# How it was run: as §1
# [5] = target: Fuc(a1-2)Gal6S(b1-3)GlcNAc6S
# How it was run: as §1
# [6] = target: Fuc(a1-2)[GalNAc(a1-3)]Gal(b1-4)GlcNAc(b1-3)Gal(b1-4)GlcNAc
# How it was run: as §1
# [7] = target: Fuc(a1-2)[GalNAc(a1-3)]Gal(b1-4)GlcNAc(b1-3)GalNAc
# How it was run: as §1
# [8] = target: Fuc(a1-2)[GalNAc(a1-3)]Gal(b1-4)[Fuc(a1-3)]GlcNAc
# How it was run: as §1
# [9] = target: Fuc(a1-3)[GalNAc(b1-4)]GlcNAc
# How it was run: as §1
# [10] = target: Gal(a1-3)Gal(b1-4)GlcNAc(b1-2)Man(a1-3)[Gal(a1-3)Gal(b1-4)GlcNAc(b1-2)Man(a1-6)]Man(b1-4)GlcNAc(b1-4)GlcNAc
# How it was run: as §1
# Gal(a1-3)GalNAc = target: Gal(a1-3)GalNAc
# How it was run: as §1
# [11] = target: Gal(a1-4)Gal(b1-4)GlcNAc(b1-2)Man(a1-3)[Gal(a1-4)Gal(b1-4)GlcNAc(b1-2)Man(a1-6)]Man(b1-4)GlcNAc(b1-4)GlcNAc
# How it was run: as §1
# [12] = target: Gal(b1-3)GalNAc(a1-3)[Fuc(a1-2)]Gal(b1-4)GlcNAc
# How it was run: as §1
# [13] = target: Gal(b1-3)GlcNAc(a1-3)Gal(b1-4)GlcNAc
# How it was run: as §1
# [14] = target: Gal(b1-3)GlcNAc(b1-2)Man(a1-3)[Gal(b1-3)GlcNAc(b1-2)Man(a1-6)]Man(b1-4)GlcNAc(b1-4)GlcNAc
# How it was run: as §1
# [15] = target: Gal(b1-4)GlcNAc(a1-6)Gal(b1-4)GlcNAc
# How it was run: as §1
# [16] = target: Gal(b1-4)GlcNAc(b1-2)Man(a1-3)[Gal(b1-4)GlcNAc(b1-2)Man(a1-6)]Man(b1-4)GlcNAc(b1-4)GlcNAc
# How it was run: as §1
# [17] = target: Gal(b1-4)GlcNAc(b1-2)[Gal(b1-4)GlcNAc(b1-6)]Man(a1-6)[Gal(b1-4)GlcNAc(b1-2)Man(a1-3)]Man(b1-4)GlcNAc(b1-4)[Fuc(a1-6)]GlcNAc
# How it was run: as §1
# [18] = target: Gal(b1-4)GlcNAc(b1-3)Gal(b1-4)GlcNAc
# How it was run: as §1
# [19] = target: Gal(b1-4)GlcNAc(b1-3)Gal(b1-4)GlcNAc(b1-2)[Gal(b1-4)GlcNAc(b1-3)Gal(b1-4)GlcNAc(b1-6)]Man(a1-6)[Gal(b1-4)GlcNAc(b1-3)Gal(b1-4)GlcNAc(b1-2)Man(a1-3)]Man(b1-4)GlcNAc(b1-4)GlcNAc
# How it was run: as §1
# [20] = target: Gal(b1-4)GlcNAc(b1-3)Gal(b1-4)GlcNAc(b1-3)Gal(b1-4)GlcNAc
# How it was run: as §1
# [21] = target: Gal(b1-4)GlcNAc(b1-3)Gal(b1-4)GlcNAc(b1-3)GalNAc
# How it was run: as §1
# [22] = target: Gal(b1-4)GlcNAc(b1-3)Gal(b1-4)GlcNAc(b1-3)[Gal(b1-4)GlcNAc(b1-3)Gal(b1-4)GlcNAc(b1-6)]GalNAc
# How it was run: as §1
# [23] = target: Gal3S(b1-3)[Fuc(a1-4)]GlcNAc
# How it was run: as §1
# [24] = target: Gal3S(b1-4)[Fuc(a1-3)]Glc6S
# How it was run: as §1
# Gal6S(b1-3)GlcNAc = target: Gal6S(b1-3)GlcNAc
# How it was run: as §1
# [25] = target: GalNAc(b1-4)GlcNAc(b1-2)Man(a1-3)[GalNAc(b1-4)GlcNAc(b1-2)Man(a1-6)]Man(b1-4)GlcNAc(b1-4)GlcNAc
# How it was run: as §1
# [26] = target: GlcNAc(a1-4)Gal(b1-4)GlcNAc(b1-3)Gal(b1-4)GlcNAc
# How it was run: as §1
# [27] = target: GlcNAc(b1-2)Man(a1-3)[GlcNAc(b1-2)Man(a1-6)]Man(b1-4)GlcNAc(b1-4)GlcNAc
# How it was run: as §1
# [28] = target: GlcNAc(b1-2)[GlcNAc(b1-6)]Man(a1-6)[GlcNAc(b1-2)Man(a1-3)]Man(b1-4)GlcNAc(b1-4)GlcNAc
# How it was run: as §1
binder,measurement,setting,value
RBMC2 (Vibrio cholerae) (protein) KISVRSGFAIDAIGASASTLVGGTGGNLNAAVNVKDIKAIDLTWGKYYWGGYHLLALDFRMSNGSVISMGSKNYAYSKQTERFTVPAGSRIKGIKAWTAGWLLDGVQFELA,glycan array binding signal (z-score),[1],1.19
same,glycan array binding signal (z-score),[2],0.016
same,glycan array binding signal (z-score),[3],3.69
same,glycan array binding signal (z-score),[4],-0.273
same,glycan array binding signal (z-score),[5],-0.121
same,glycan array binding signal (z-score),[6],-0.171
same,glycan array binding signal (z-score),[7],-0.327
same,glycan array binding signal (z-score),[8],-0.4
same,glycan array binding signal (z-score),[9],-0.311
same,glycan array binding signal (z-score),[10],3.79
same,glycan array binding signal (z-score),Gal(a1-3)GalNAc,-0.276
same,glycan array binding signal (z-score),[11],4.07
same,glycan array binding signal (z-score),[12],-0.258
same,glycan array binding signal (z-score),[13],-0.3
same,glycan array binding signal (z-score),[14],3.3
same,glycan array binding signal (z-score),[15],-0.466
same,glycan array binding signal (z-score),[16],-0.184
same,glycan array binding signal (z-score),[17],0.211
same,glycan array binding signal (z-score),[18],-0.235
same,glycan array binding signal (z-score),[19],-0.097
same,glycan array binding signal (z-score),[20],-0.368
same,glycan array binding signal (z-score),[21],-0.363
same,glycan array binding signal (z-score),[22],-0.254
same,glycan array binding signal (z-score),[23],-0.327
same,glycan array binding signal (z-score),[24],-0.305
same,glycan array binding signal (z-score),Gal6S(b1-3)GlcNAc,-0.328
same,glycan array binding signal (z-score),[25],1.47
same,glycan array binding signal (z-score),[26],-0.281
same,glycan array binding signal (z-score),[27],3.67
same,glycan array binding signal (z-score),[28],-0.232
